{"source": "paper PMC4552634", "about": "“A New Set of Chemical Starting Points with Plasmodium falciparum Transmission-Blocking Potential for Antimalarial Drug Discovery” (PLoS ONE, 2015)", "note": "Screen size: about 13,000 compounds; about 3,200 (25%) showed an effect of 50% or more. This is one part of the list.", "data": [{"test_system": "P. falciparum stage V gametocytes", "set-up": "BacTiter-Glo ATP luminescence viability of purified stage V gametocytes in 384-well plates, per cent inhibition versus DMSO", "conditions": "48 h, 5 µM; inhibitor", "units": {"% Inhibition": "%"}, "values": [{"smiles": "Cc1noc(C)c1-c1cccc(CNCc2cccc(-c3ccc(-c4nc5cc(C(F)(F)F)ccc5[nH]4)s3)c2)c1.O=C(O)C(F)(F)F", "note": "[TCMDC-133055]", "% Inhibition": 0.7472}, {"smiles": "O=C(/C=C/c1ccc(Cl)c(Cl)c1)NCCCCCN1CCC(C(=O)Nc2ccc3c(c2)OCO3)CC1", "note": "[TCMDC-136127]", "% Inhibition": -2.985}, {"smiles": "CS(=O)(=O)CCNCc1cccc(-c2cc3c(Nc4ccc5c(cnn5Cc5ccccc5)c4)ncnc3s2)c1", "note": "[TCMDC-134664]", "% Inhibition": -36.31}, {"smiles": "COc1ccccc1N1CCN(CCCCN(C(=O)Nc2cccc(Cl)c2)C(=O)Nc2cccc(Cl)c2)CC1", "note": "[TCMDC-131986]", "% Inhibition": -74.5}, {"smiles": "Oc1ccc(CN2CCN(CCOC(c3ccccc3)c3ccc(Cl)cc3)CC2)cc1Cl", "note": "(stereo not drawn) [TCMDC-135689]", "% Inhibition": 3.239}, {"smiles": "Cc1cc(C(=O)CN2C(=O)NC3(CCOc4ccccc43)C2=O)c(C)n1Cc1ccc(F)cc1", "note": "(stereo not drawn) [TCMDC-125246]", "% Inhibition": -0.05637}, {"smiles": "CCN(CC)C(=O)C1CCN(C(C(=O)N2CCN(CC(=O)N3CCCC3)CC2)c2cc3ccccc3o2)CC1", "note": "(stereo not drawn) [TCMDC-141126]", "% Inhibition": -9.75}, {"smiles": "Cc1cccc2[nH]c(-c3ccc(-c4cccc(CNCCc5ccncc5)c4)cc3)nc12", "note": "[TCMDC-132850]", "% Inhibition": -15.09}, {"smiles": "N=c1c2c(n(Cc3cccc(Cl)c3)c3c1CCC3)CCCC2", "note": "[TCMDC-125614]", "% Inhibition": 24.77}, {"smiles": "O=C(/C=C/c1ccc(Cl)c(Cl)c1)NCCCCCN1CCC(CCNC(=O)Cc2ccc(Cl)cc2)CC1", "note": "[TCMDC-140001]", "% Inhibition": 60.19}, {"smiles": "COc1ccc(Nc2nccc(NCCNC(=O)c3cc4ccccc4s3)n2)cc1", "note": "[TCMDC-133643]", "% Inhibition": 10.68}, {"smiles": "CCN(CC)CCN(Cc1ccc(-c2ccc(C(F)(F)F)cc2)nc1)C(=O)Cn1c(SCc2ccc(F)cc2)nc(=O)c2sccc21", "note": "[TCMDC-140573]", "% Inhibition": 27.02}, {"smiles": "O=C(Nc1ccc(C(=O)Oc2ccc3ccccc3c2)cc1)N[C@@H](Cc1ccc(O)cc1)C(=O)NC1CCN(Cc2ccc(O)cc2)C1", "note": "(stereo partly drawn) [TCMDC-135358]", "% Inhibition": -34.98}, {"smiles": "CNCc1cccc2[nH]c(-c3ccc(Cc4cc(Cl)ccc4OCC(C)C)o3)nc12", "note": "[TCMDC-137044]", "% Inhibition": 60.59}, {"smiles": "CCCCC1(NC(=O)[C@H](CC(C)C)Nc2ccc(C#N)c3ccccc23)CCCCC1", "note": "[TCMDC-136624]", "% Inhibition": -52.31}, {"smiles": "COc1cc(NC(=O)c2ccc3oc4ccccc4c3c2)ccc1OCCN1CCCCC1", "note": "[TCMDC-140701]", "% Inhibition": -7.89}, {"smiles": "CC(C)COc1ccc(Cl)cc1Cc1ccc(-c2nc3ccc(F)cc3[nH]2)o1", "note": "[TCMDC-136545]", "% Inhibition": 33.1}, {"smiles": "O=C(Nc1ccc(CN2CCOCC2)cc1)c1ccc(-c2cc(Cl)ccc2Cl)o1", "note": "[TCMDC-125390]", "% Inhibition": -41.52}, {"smiles": "C[C@@H](Oc1cc(-n2cnc3ccc(OCC4CCN(S(C)(=O)=O)CC4)cc32)sc1C(N)=O)c1ccccc1C(F)(F)F", "note": "[TCMDC-135685]", "% Inhibition": 34.9}, {"smiles": "O=C(CCc1ccco1)NC1CCN(CC2(c3ccc(Cl)cc3)CCC2)CC1", "note": "[TCMDC-124834]", "% Inhibition": 42.25}, {"smiles": "Cn1nc(C(F)(F)F)c(-c2ccc(F)cc2)c1NC(=O)Nc1ccc(F)cc1F", "note": "[TCMDC-123774]", "% Inhibition": 47.06}, {"smiles": "O=C(Nc1ccc(C(F)(F)F)cc1)NC1CCN(c2ccnc3ccccc23)CC1", "note": "[TCMDC-133587]", "% Inhibition": 54.56}, {"smiles": "CS(=O)(=O)c1ccc(CNCc2ccc(-c3ccc(-c4nc5cc(C(F)(F)F)ccc5[nH]4)cc3)cc2)cc1.O=C(O)C(F)(F)F", "note": "[TCMDC-132901]", "% Inhibition": -22.07}, {"smiles": "Cc1ccc(Nc2nc3cc(N(C)c4ccnc(Nc5cccc(CS(C)(=O)=O)c5)n4)ccc3o2)cc1", "note": "[TCMDC-141956]", "% Inhibition": -42.21}, {"smiles": "CN1CCc2ccc(NC(=O)Nc3cccc([N+](=O)[O-])c3)cc2C1", "note": "[TCMDC-139120]", "% Inhibition": -5.165}, {"smiles": "CCOC(=O)c1cc(C(=O)NCCCCN2CCC(c3ccc(CC)cc3OCC)CC2)ccc1-c1ccc(C(F)(F)F)cc1", "note": "[TCMDC-138755]", "% Inhibition": 83.47}, {"smiles": "COc1cc(Cc2cnc3nc(N)nc(N)c3c2C)cc(OC)c1OC", "note": "[TCMDC-138058]", "% Inhibition": -6.965}, {"smiles": "CCN(CC)C(=O)C1CCCN(C(=O)Nc2cc(C(F)(F)F)cc(C(F)(F)F)c2)C1", "note": "(stereo not drawn) [TCMDC-124042]", "% Inhibition": -75.6}, {"smiles": "Oc1ccc(CCNc2nc(NCc3ccccc3-c3ccc(C(F)(F)F)cc3)nc(NC3CCNCC3)n2)cc1", "note": "[TCMDC-133387]", "% Inhibition": 26.8}, {"smiles": "CC(C)(C)c1ccc(-c2cc3c(ccc4nc(N)nc(N)c43)[nH]2)cc1", "note": "[TCMDC-137977]", "% Inhibition": 117.8}, {"smiles": "Nc1ncc(-c2ccc3nccc(-c4ccncc4)c3c2)cc1S(=O)(=O)N1CCCCC1", "note": "[TCMDC-134265]", "% Inhibition": 97.23}, {"smiles": "c1cc(CN2CCN(CCN3CCOCC3)CC2)cc(-c2cccc(-c3nc4ccccc4[nH]3)c2)c1", "note": "[TCMDC-133922]", "% Inhibition": -15.36}, {"smiles": "CN1CCN(CCCN(Cc2cccc(-c3ccc(CNCCc4ccccc4)cc3)c2)C(=O)Nc2ccccc2)CC1", "note": "[TCMDC-140595]", "% Inhibition": 97.36}, {"smiles": "CC(C)c1ccc(-c2noc(SCC(=O)N(C)c3ccc(F)cc3)n2)cc1", "note": "[TCMDC-124744]", "% Inhibition": -3.802}, {"smiles": "Cc1sc(N2CCN(C)CC2)nc1C(=O)Nc1ccc(F)cc1C(F)(F)F", "note": "[TCMDC-134302]", "% Inhibition": -2.511}, {"smiles": "Cc1cc(Nc2ccc3ccccc3c2)n2ncnc2n1", "note": "[TCMDC-125840]", "% Inhibition": 18.77}, {"smiles": "COc1ccc(CNCc2ccsc2)cc1-c1ccc(S(=O)(=O)NCCN2CCCC2)s1", "note": "[TCMDC-132298]", "% Inhibition": 91.71}, {"smiles": "Cc1ccc(Oc2ccc(CNc3nc(Nc4cccc(F)c4)nc(Nc4cccc(F)c4)n3)cc2)cc1", "note": "[TCMDC-135138]", "% Inhibition": 50.43}, {"smiles": "Cc1cc(N(C)C)nc(Nc2ccc(NC(=O)COc3ccccc3)cc2)n1", "note": "[TCMDC-124975]", "% Inhibition": -15.54}]}]}
